Most compounds without a hit are left out; they make up all but 3.6% or so of the library.
LDHA block: LDHA (human) enzyme inhibition. purified LDHA, NADH/diaphorase-resazurin fluorescence; active compounds read low. activity change, % (values are at about 110 or 230 µM). 0.15% of 480,000 active. AID 1347041; in the data active = activity change below about -30%;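 also: plate controls were DMSO wells for no effect and wells without enzyme for full effect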
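LDH5 2 nM; NADH 0.06 mM, pyruvate 0.2 mM; 200 mM Tris pH 7.4, EDTA, Tween-20; 5 min RT. Detection: diaphorase 0.133 mg/mL + resazurin 37 µM, fluorescence ex540/em590 at 0 and 20 min; normalized to enzyme-free and DMSO wells.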
D1 antagonist: blocks dopamine activation of the human D1 receptor. P21728. HEK293 TREx D1 cells, calcium flux, dopamine EC80; active compounds read low. activity change, negative = inhibition, % at 10 µM. 3.2% of 360,000 active; in the data active = activity change below about -30%; also: % is scaled to controls: 0 for no effect and ±100 for the full control effect
Target sequence (P21728 whole entry, looked up): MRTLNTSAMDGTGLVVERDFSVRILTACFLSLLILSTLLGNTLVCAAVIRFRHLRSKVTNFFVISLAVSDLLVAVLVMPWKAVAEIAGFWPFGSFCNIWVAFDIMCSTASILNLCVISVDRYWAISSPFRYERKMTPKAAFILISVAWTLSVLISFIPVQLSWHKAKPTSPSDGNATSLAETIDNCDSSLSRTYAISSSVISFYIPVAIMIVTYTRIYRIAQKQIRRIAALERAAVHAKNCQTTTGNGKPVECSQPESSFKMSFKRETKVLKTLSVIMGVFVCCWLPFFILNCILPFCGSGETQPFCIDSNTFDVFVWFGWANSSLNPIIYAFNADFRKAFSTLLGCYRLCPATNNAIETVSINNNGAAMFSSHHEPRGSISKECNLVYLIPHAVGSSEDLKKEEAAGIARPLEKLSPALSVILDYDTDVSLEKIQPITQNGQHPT
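Using tetracycline-induced force-coupled D1 Hek293 cells and a calcium dye, signals were followed for 180 s after compound, then for 180 s after EC80 dopamine, to detect inhibitors.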
TRHR enhancer: allosterically enhances the human TRH receptor | enhancement, % at 2 µM | AID 493056 | TRHR cells, fluo-8 calcium fluorescence, EC20 TRH enhancement | 0.66% of 360,000 active; in the data active = enhancement above about 30%; also: 0% is about no effect
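TRHR-expressing cells loaded with fluo-8 calcium dye were read kinetically (ex 480/em 530) during compound addition, then stimulated with an EC20 of TRH (10 nM final). Enhancement of the Gq-mediated intracellular calcium response was scored.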
D1 ag: activates the human D1 dopamine receptor; P21728; HEK293 T-REx D1 cells, calcium flux, agonist mode; activation, % at 2 µM; 1% of 360,000 active; also: 0% is about no effect
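Inducible HEK293 T-REx D1 cells, force-coupled to calcium signalling, were plated at 4000 cells/well with tetracycline and held overnight at 30 C. After no-wash calcium dye loading, compound-evoked calcium rise over 180 s flagged agonists.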
D1 PAM: enhances dopamine response at the human D1 receptor; P21728; HEK293 TREx D1 cells, calcium flux, dopamine EC20 potentiation; potentiation, % at 10 µM; 0.036% of 360,000 active; in the data active = potentiation above about 30%; also: 0% is about no effect
TRHR agonist: agonists of human TRH receptor; P34981; TRHR cells, calcium flux fluo-8, FDSS agonist mode; activation, % at 2 µM; 0.18% of 360,000 active; AID 493084; also: 0% is about no effect
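TRHR-expressing cells, plated overnight in medium with 10% serum, were loaded with fluo-8 calcium dye at room temperature. After a 10 s baseline, library compound was pin-added and calcium release was recorded kinetically (ex 480/em 530) as agonist response.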
An asterisk follows results filed as active; · = not tested or not shown; ! = repeats disagree. Rule as the data show it, unless noted: active = activation above about 30%; inactive = the rest.

SMILES	LDHA block	D1 antagonist	TRHR enhancer	D1 ag	D1 PAM	TRHR agonist
O=C(NCCC1=CCCCC1)c1ccc(Cl)cc1	·	-41*	13	19	-6	-3
COc1ccc(C2NC(=O)C(C#N)=C(S)N2c2ccc(C)cc2)cc1OC (stereo not given)	-1	-4	2	2	19	0
Cc1ccc(C=Nc2ccccc2C(=O)Nc2ccccc2)cc1	-4	-9	6	0	-4	0
CCOc1ccc2c(c1)nc(C)n2C	-7	-47*	2	1	-8	0
Cc1cc(C)cc(NC(=O)Cn2nnc(C(=O)NCc3ccc4c(c3)OCO4)c2N)c1	-6	-32*	4	5	-6	1
Cc1cc(C(=O)CN2CCN(CC(=O)Nc3ccc(F)cc3)CC2)c(C)n1CCc1cccs1	-9	·	·	·	·	·
Cc1cc(O)c(C(=O)c2cnc3c(c2)COc2ccccc2-3)cc1Cl	-4	2	35*	0	-1	-1
CCN(Cc1ccccc1)C(=O)COc1ncnc2ccc(Br)cc12	11	·	·	·	·	·
O=C(Nc1ccc(Nc2ccccc2)cc1)c1ccc(Cl)cc1[N+](=O)[O-]	4	·	·	·	·	·
CC1CCN(C(=O)Cn2nnnc2-c2ccc(Cl)cc2)CC1	2	·	·	·	·	·
O=C(NCc1ccc(CN2CCCCC2)cc1)c1ccc(C(F)(F)F)nc1	-1	·	·	·	·	·
CN(Cc1ccccc1F)S(=O)(=O)c1cn(C)c(=O)n(C)c1=O	-1	·	·	·	·	·
CCOC(=O)c1cnc2c(C#N)cnn2c1N	-1	5	36*	2	-3	0
CCOC(=O)c1cc(C)n(CC2CCC(C(=O)Nc3cccc(Cl)c3)CC2)c1C (stereo not given)	-1	-3	1	1	0	1
N#Cc1c(-n2ncnc2-c2ccccc2Cl)sc2c1CCCCC2	-4	-35*	-2	0	3	-1
O=C(O/N=C/c1ccc2c(c1)OCO2)c1ccc([N+](=O)[O-])cc1	-11	14	-5	0	-7	0
CCC(C(=O)NCCc1c[nH]c2cc(OC)ccc12)c1ccccc1 (stereo not given)	-5	-80*	3	2	-2	-1
COC(=O)c1ccc(CN(c2ccccn2)S(=O)(=O)c2ccccc2)cc1	-1	-36*	-2	5	-9	-2
COc1ccc(NC(=O)c2sc3nc(C)c(C(=O)Nc4ccc(C)cc4C)c(-c4ccc(Cl)cc4)c3c2N)cc1	-3	-3	0	0	0	0
CCOC(=O)N1CCN(CCC(=O)c2ccc(OC)cc2)CC1	-5	-35*	7	-2	6	0
CCOc1ccc(CCNC(=O)CCc2c(C)nc3c4c(C)cc(C)nc4nn3c2C)cc1	-7	-36*	15	-1	-3	-2
O=C(Cn1c(=O)oc2cc(S(=O)(=O)N3CCCC3)ccc21)Nc1cccc(C(F)(F)F)c1	-5	-39*	-3	11	-3	-1
O=C(CSc1ccc(-c2ccccn2)nn1)NCc1ccc(Cl)cc1	-2	2	32*	-3	-1	-1
COc1cc(SC)ccc1C(=O)OC(C)C(=O)c1ccc(C)cc1 (stereo not given)	-1	·	·	·	·	·
CCOC(=O)Cc1csc(N/N=C/c2cccc([N+](=O)[O-])c2)n1	-4	-5	13	0	-6	-1
SMILES	LDHA block	D1 antagonist	TRHR enhancer	D1 ag	D1 PAM	TRHR agonist
CCCNC(=O)c1ccc(CSc2nc3cccnc3n2Cc2ccc(OC)cc2)cc1	-7	·	·	·	·	·
COc1ccc(C)cc1NC(=O)CSc1nnc(-c2ccco2)n1N	-6	-19	9	1	-6	-1
O=C(Cn1ccc2ccccc2c1=O)N1CCN(Cc2ccc3c(c2)OCO3)CC1	-1	-57*	4	-1	-4	0
Oc1ccc(C[C@H]2CNCCN2CCCCC2CCCCC2)cc1	-2	10	6	33*	-2	1
CCCN1CCC(=O)N([C@H](CSc2ccc(OC)cc2)CC(C)C)CC1	1	-34*	-6	0	-2	0
CC(OC(=O)Cn1[nH]c(=O)c2ccccc2c1=O)C(=O)Nc1ccc(F)cc1 (stereo not given)	-1	-30*	7	6	-7	0
Fc1ccc(Sc2cc(Sc3ccc(F)cc3)ncn2)cc1	2	·	·	·	·	·
O=c1c(Oc2ccccc2Br)c(C(F)(F)F)oc2c(CN3CCCC3)c(O)ccc12	-1	15	32*	0	8	1
Nc1nonc1C(=O)NCCNCc1cc(Br)ccc1OCc1ccccc1F	-1	-10	2	31*	-8	0
Cc1cc(NC(=S)N(CCCN2CCN(C)CC2)Cc2ccco2)ccc1Cl	-2	-31*	-7	9	0	0
O=C(NCCS(=O)(=O)N1CCCCCC1)c1ccc(F)cc1	-7	-15	30*	1	-12	0
Cc1c(CCO)c(=O)n(C)n1C(=O)c1ccc(F)cc1	-15	12	-1	5	-7	0
COc1cc(/C=C(/C#N)C(=O)c2c(Cl)cccc2Cl)cc(OC)c1OC	7	·	·	·	·	·
COC(=O)[C@H]1[C@H]2C[C@@H]3c4[nH]c5cc(OC)ccc5c4CCN3C[C@H]2C[C@@H](OC(=O)c2ccc(N)cc2)[C@@H]1OC	5	-66*	15	3	4	2
COc1ccc2[nH]cc(CCNC(=O)Nc3ccccc3)c2c1	-4	-34*!	-5	4	-7	4
Cc1ccc(Cc2cnc(NC(=O)c3ccc4c(c3)CC(c3ccccc3)OC4=O)s2)cc1 (stereo not given)	-4	-31*	2	1	-3	-1
O=C(OCC(=O)N1c2ccccc2Sc2ccccc21)c1ccccc1	2	·	·	·	·	·
C#CCOCCOCCOCCNc1nc(N2CCN(C(=O)CCCCCCCCCCNC(=O)Cn3cc(CCCCCN)nn3)CC2)nc(N2CCN(C(=O)CCCCCCCCCCNC(=O)[C@H](CO)n3cc(CCCCCN)nn3)CC2)n1	2	66	-2	85*	14	13
CC(C(=O)Nc1ncc([N+](=O)[O-])s1)N1C(=O)c2ccccc2S1(=O)=O (stereo not given)	-6	-35*	1	4	-4	1
COCc1c(C(=O)N2CCN(Cc3nc4ccccc4s3)CC2)oc2ccccc12	-33*	-2	-2	9	·	0
COC(=O)CCNC(=O)c1cccc(C)c1	-1	·	·	·	·	·
Cc1ccc2c(c1)Oc1ccc(S(=O)(=O)N(C)c3ccccc3Cl)cc1C(=O)N2	3	·	·	·	·	·
CC(=O)NCCc1ccc(C(=O)COC(=O)c2ccc(C)cc2O)s1	0	·	·	·	·	·
O=C(Nc1cccc(-n2cnnn2)c1)c1ccc(C(F)(F)F)cc1	-1	-32*	8	4	-4	1
COc1cccc(N2CCN(S(=O)(=O)c3ccc4c(c3)NC(=O)CS4)CC2)c1	-6	-32*	-4	3	-2	0
CCCCn1nnnc1CSc1nnc(-c2ccc(OC)cc2)n1-c1ccc(C)cc1	1	·	·	·	·	·

Screens: PubChem BioAssay, National Center for Advancing Translational Sciences (NCATS)
